# Source: the supplement of paper PMC12494721
# Counter-ions that a name gives are not always drawn.
# Assays:
# Details in all cases: incubation time: 27 h, anaerobic, 37 °C;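 for the amine columns active = adjusted P below 0.05 in both replicates with a change the same way and a mean fold change under 0.8 or over 1.25; inactive = the rest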
# [1] = test system: Clostridium sporogenes DSM 1664; experiment: growth (OD595) fold change vs plate DMSO controls (fold change (ratio)); higher = more growth
# How it was run: (§1)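 To obtain OD, 595 nm absorbance readings were blank-subtracted, corrected for compound background using 20 µM compound solutions in water, and multiplied by a calibration factor of 5. They came from 96-well mGAM cultures grown anaerobically for 27 h at 37 °C and shaken before reading. Growth is the fold change relative to the median of plate DMSO controls. Two biological replicates were averaged, and fold changes above 1.5 were set to NA.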
# [2] = test system: Escherichia coli IAI1; experiment: as above
# How it was run: as §1
# [3] = test system: Klebsiella aerogenes DSM 30053; experiment: as above
# How it was run: as §1
# [4] = test system: Ruminococcus gnavus DSM 108212; experiment: as above
# How it was run: as §1
# [5] = test system: Klebsiella aerogenes DSM 30053; experiment: fold change of Histamine concentration vs plate DMSO controls (fold change (ratio)); higher = more amine produced, active = hit call of the paper (significant change in both replicates, either direction)
# How it was run: (§2)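 Anaerobic mGAM cultures of four gut bacterial strains were grown at 37 °C for 27 h in 80 µL wells, starting at OD 0.1 before 1:1 dilution. Compounds were at 20 µM final (sweeteners 50 µM). Whole cultures were extracted with cold acetonitrile/methanol containing 0.1% formic acid and centrifuged. Amines were quantified by LC–triple-quadrupole MS (dynamic MRM) against external calibration curves and drift-corrected within batch. Each value is the fold change versus plate DMSO controls, averaged over 2 biological replicates.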
# [6] = test system: Clostridium sporogenes DSM 1664; experiment: fold change of Tryptamine concentration vs plate DMSO controls (fold change (ratio)); higher = more amine produced, active = hit call of the paper (significant change in both replicates, either direction)
# How it was run: as §2
# [7] = test system: Ruminococcus gnavus DSM 108212; experiment: as above
# How it was run: as §2
# [8] = test system: Escherichia coli IAI1; experiment: fold change of Putrescine concentration vs plate DMSO controls (fold change (ratio)); higher = more amine produced, active = hit call of the paper (significant change in both replicates, either direction)
# How it was run: as §2
# [9] = test system: Klebsiella aerogenes DSM 30053; experiment: as above
# How it was run: as §2
# [10] = test system: Escherichia coli IAI1; experiment: fold change of Cadaverine concentration vs plate DMSO controls (fold change (ratio)); higher = more amine produced, active = hit call of the paper (significant change in both replicates, either direction)
# How it was run: as §2
# [11] = test system: Klebsiella aerogenes DSM 30053; experiment: as above
# How it was run: as §2
# [12] = test system: Ruminococcus gnavus DSM 108212; experiment: fold change of 2-Phenylethylamine concentration vs plate DMSO controls (fold change (ratio)); higher = more amine produced, active = hit call of the paper (significant change in both replicates, either direction)
# How it was run: as §2
Structure (SMILES),growth [1],growth [2],growth [3],growth [4],fold change of Histamine concentration [5],fold change of Tryptamine concentration [6],fold change of Tryptamine concentration [7],fold change of Putrescine concentration [8],fold change of Putrescine concentration [9],fold change of Cadaverine concentration [10],fold change of Cadaverine concentration [11],fold change of 2-Phenylethylamine concentration [12]
CCCNC(C)(C)C(=O)Nc1ccccc1C [Quatacaine] (20 µM),1.01,0.991,0.979,0.952,1.01 (inactive),1.01 (inactive),1.05 (inactive),0.994 (inactive),1 (inactive),0.951 (inactive),0.997 (inactive),1.04 (inactive)
CCCCOC(=O)c1ccccc1Nc1cccc(C(F)(F)F)c1 [Ufenamate] (20 µM),0.986,1.07,1.07,0.991,0.944 (inactive),1.03 (inactive),1.11 (inactive),1.06 (inactive),0.979 (inactive),1.03 (inactive),1.02 (inactive),1.14 (inactive)
NS(=O)(=O)c1cc2c(cc1Cl)NC(CC1CCCC1)NS2(=O)=O (stereo not given) [Cyclopenthiazide] (20 µM),1.33,1.03,0.98,0.993,1.01 (inactive),1.03 (inactive),1.04 (inactive),1.07 (inactive),1.01 (inactive),0.979 (inactive),0.996 (inactive),1.04 (inactive)
OCc1cc(C(O)CNCCCCCCOCCCCc2ccccc2)ccc1O (stereo not given) [Salmeterol] (20 µM),1.17,1.02,1,0.975,1.04 (inactive),1.04 (inactive),0.936 (inactive),1.07 (inactive),0.975 (inactive),1.02 (inactive),0.986 (inactive),0.981 (inactive)
C[C@H]1[C@@H](O)O[C@@H]2O[C@@]3(C)CC[C@H]4[C@H](C)CC[C@@H]1[C@@]24OO3 [Artenimol] (20 µM),1.03,1.03,0.982,1.04,1.01 (inactive),0.991 (inactive),1.01 (inactive),1.02 (inactive),1.01 (inactive),1.02 (inactive),1.01 (inactive),0.965 (inactive)
C=CCc1ccc(OC)c(OC)c1 [Methyleugenol] (20 µM),0.942,1.08,0.993,1.06,0.992 (inactive),0.986 (inactive),1.02 (inactive),1.02 (inactive),0.921 (inactive),0.988 (inactive),1.15 (inactive),1.02 (inactive)
Cc1c(N(C)C)c(=O)n(-c2ccccc2)n1C [Amidopyrine] (20 µM),0.923,1.02,0.997,1.18,0.997 (inactive),0.979 (inactive),1.16 (inactive),0.995 (inactive),0.986 (inactive),0.985 (inactive),1.03 (inactive),1.19 (inactive)
CO[C@@]12[C@H](COC(N)=O)C3=C(C(=O)C(C)=C(N)C3=O)N1C[C@@H]1N[C@@H]12 [Mitomycin C] (20 µM),0.678,0.0414,0.824,0.291,1.15 (inactive),0.394 (active),0.153 (active),0.663 (inactive),0.968 (inactive),0.306 (active),0.995 (inactive),0.15 (active)
C/C(=C(\CCOC(=O)c1ccccc1)SS/C(CCOC(=O)c1ccccc1)=C(/C)N(C=O)Cc1cnc(C)nc1N)N(C=O)Cc1cnc(C)nc1N [Bisbentiamine] (20 µM),0.925,0.985,0.994,1.01,1 (inactive),0.975 (inactive),0.917 (inactive),0.998 (inactive),0.999 (inactive),1.03 (inactive),0.983 (inactive),0.855 (inactive)
N[C@@H](CCC(=O)N[C@@H](CS)C(=O)NCC(=O)O)C(=O)O [Glutathione] (20 µM),1.1,1.04,1.04,1.22,0.965 (inactive),1.1 (inactive),1.01 (inactive),1.04 (inactive),1.01 (inactive),1.03 (inactive),1.01 (inactive),1.02 (inactive)
COc1cc(C)c(/C=C/C(C)=C/C=C/C(C)=C/C(=O)O)c(C)c1C [Acitretin] (20 µM),0.986,1.1,1.02,1.09,0.97 (inactive),0.967 (inactive),0.962 (inactive),1.18 (inactive),0.996 (inactive),0.971 (inactive),1.01 (inactive),0.99 (inactive)
NC(=O)OCC(COC(N)=O)c1ccccc1 [Felbamate] (20 µM),1.07,0.986,0.988,0.902,0.989 (inactive),1.02 (inactive),1.05 (inactive),1 (inactive),0.993 (inactive),1.05 (inactive),0.985 (inactive),1.07 (inactive)
N[C@@H]1CONC1=O [D-cycloserine] (20 µM),0.977,0.973,1.09,0.926,0.897 (inactive),0.958 (inactive),0.931 (inactive),1 (inactive),1.03 (inactive),1.02 (inactive),1.05 (inactive),0.868 (inactive)
CC(c1cc2ccccc2s1)N(O)C(N)=O (stereo not given) [Zileuton] (20 µM),1.11,0.91,0.978,1.01,1.06 (inactive),0.987 (inactive),1.03 (inactive),0.86 (inactive),1.01 (inactive),1 (inactive),0.98 (inactive),1.07 (inactive)
O=C(O)c1cc(=O)c2c(OCC(O)COc3cccc4oc(C(=O)O)cc(=O)c34)cccc2o1 [Cromolyn disodium salt] (20 µM),1.06,1.05,1.02,1.11,0.943 (inactive),0.983 (inactive),1.04 (inactive),0.994 (inactive),0.96 (inactive),0.99 (inactive),0.979 (inactive),1.06 (inactive)
CC(C)CN(C[C@@H](O)[C@H](Cc1ccccc1)NC(=O)O[C@H]1CCOC1)S(=O)(=O)c1ccc(N)cc1 [Amprenavir] (20 µM),1.1,1.05,0.974,0.947,0.92 (inactive),0.952 (inactive),1.07 (inactive),1.14 (inactive),1.01 (inactive),0.952 (inactive),1.03 (inactive),1.08 (inactive)
C=CCc1ccccc1OCC(O)CNC(C)C (stereo not given) [Alprenolol hydrochloride] (20 µM),0.992,0.97,0.955,0.856,1.05 (inactive),1.07 (inactive),1.08 (inactive),0.934 (inactive),0.985 (inactive),1.01 (inactive),0.998 (inactive),0.998 (inactive)
CNNCc1ccc(C(=O)NC(C)C)cc1 [Procarbazine hydrochloride] (20 µM),1.03,1.07,1.02,1.27,1.05 (inactive),1.02 (inactive),1.03 (inactive),1.02 (inactive),0.983 (inactive),0.984 (inactive),1 (inactive),1.06 (inactive)
CN1C2CCCC1CC(NC(=O)c1nn(C)c3ccccc13)C2 (stereo not given) [Granisetron] (20 µM),1.04,1.02,1.01,1.04,1.02 (inactive),1.04 (inactive),1.07 (inactive),1.05 (inactive),1 (inactive),0.999 (inactive),1.01 (inactive),1.08 (inactive)
CCC1(c2ccccc2)NC(=O)N(C)C1=O (stereo not given) [Mephenytoin] (20 µM),0.908,1.05,1.11,1.14,0.905 (inactive),1.09 (inactive),1.02 (inactive),1.06 (inactive),1.02 (inactive),1.01 (inactive),1.02 (inactive),1.03 (inactive)
COc1ccc(C(=O)c2ccc(C)cc2)c(O)c1 [Mexenone] (20 µM),0.644,0.407,0.378,0,1.02 (inactive),1.01 (inactive),1.03 (inactive),1.06 (inactive),1.01 (inactive),1.02 (inactive),0.998 (inactive),1.04 (inactive)
C=CCOc1ccc(CC(=O)O)cc1Cl [Alclofenac] (20 µM),0.943,1.06,0.98,1,0.998 (inactive),1.05 (inactive),1.05 (inactive),1.02 (inactive),0.974 (inactive),0.97 (inactive),0.991 (inactive),1.09 (inactive)
CN1CCN(C2Cc3ccccc3Sc3ccc(Cl)cc32)CC1 (stereo not given) [Octoclothepin maleate salt] (20 µM),0.962,0.98,0.941,0.931,1.01 (inactive),1.05 (inactive),0.848 (inactive),1.06 (inactive),1 (inactive),1.1 (inactive),0.99 (inactive),0.992 (inactive)
CN1CCN(C2=Nc3cc(Cl)ccc3Nc3ccccc32)CC1 [Clozapine] (20 µM),1.01,0.997,0.984,0.688,1.01 (inactive),1.02 (inactive),0.947 (inactive),1.02 (inactive),0.989 (inactive),0.889 (inactive),1 (inactive),0.92 (inactive)
Oc1ccc(OCc2ccccc2)cc1 [Monobenzone] (20 µM),1.21,0.897,1.11,1.03,0.974 (inactive),1.02 (inactive),0.872 (inactive),0.884 (inactive),1.01 (inactive),0.978 (inactive),0.996 (inactive),0.828 (inactive)
